Screening results from PubChem.
An excerpt weighted towards active compounds, which were near 2.6% of everything screened.
APOBEC3G inh – APOBEC3G (human) deaminase inhibition. Q9HC16. recombinant A3G, ssDNA deamination FAM/TAMRA fluorescence. inhibition, % at 20 µM. 0.28% of 330,000 active;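 active = inhibition of at least 40% at 20 µM, with no more than 30% in the related APOBEC3A deaminase screen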
PABP FP inh – PABP-poly(A) binding inhibition; P11940; PABP-poly(A) RNA binding, fluorescence polarization; calls only at 35 µM; 1% of 290,000 active; AID 2014;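 note: calls also rest on retests at 20 µM and on dose response follow-up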
Target sequence (P11940 whole entry, looked up): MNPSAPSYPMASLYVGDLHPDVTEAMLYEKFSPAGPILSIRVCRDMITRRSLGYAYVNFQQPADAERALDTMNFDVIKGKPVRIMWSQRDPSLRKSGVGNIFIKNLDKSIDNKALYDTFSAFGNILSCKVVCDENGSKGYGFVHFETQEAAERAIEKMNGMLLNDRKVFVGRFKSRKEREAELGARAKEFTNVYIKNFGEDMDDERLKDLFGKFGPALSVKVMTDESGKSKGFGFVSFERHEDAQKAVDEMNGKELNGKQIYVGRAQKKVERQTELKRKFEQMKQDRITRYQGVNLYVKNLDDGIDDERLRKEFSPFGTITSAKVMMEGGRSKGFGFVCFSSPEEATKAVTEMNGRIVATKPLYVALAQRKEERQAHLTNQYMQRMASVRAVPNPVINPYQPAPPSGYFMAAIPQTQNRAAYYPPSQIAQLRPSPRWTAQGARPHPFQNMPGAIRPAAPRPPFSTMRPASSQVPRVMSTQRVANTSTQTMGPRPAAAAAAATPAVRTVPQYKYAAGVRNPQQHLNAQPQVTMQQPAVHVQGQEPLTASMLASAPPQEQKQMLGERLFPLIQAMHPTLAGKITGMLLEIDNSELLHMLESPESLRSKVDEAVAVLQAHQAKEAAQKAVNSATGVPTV
PHOSPHO1 block – blocks human PHOSPHO1 phosphatase activity | Q8TCT1 | recombinant PHOSPHO1, absorbance phosphatase assay | inhibition, % at 13.3 µM | 1.1% of 290,000 active | AID 1565; in the data active = inhibition above about 60%
eIF4H FP inh – inhibitors of RNA binding by human eIF4H. 0.94% of 290,000 active. AID 2012. eIF4H fluorescence polarization binding assay. Q15056. inhibition, % at 35 µM;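 note: calls also rest on retests at 20 µM and on dose response follow-up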
A3A deaminase – inhibitors of human APOBEC3A DNA deaminase; P31941; recombinant A3A, FAM/TAMRA ssDNA deamination fluorescence; inhibition, % at 20 µM; 0.41% of 330,000 active; AID 493011;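 active = at least 40% inhibition at 20 µM here, with at most 30% in a related deaminase screen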
PABP1 MLLE inh – inhibitors of microRNA-mediated deadenylation, human PABP1 MLLE binding; GST-MLLE / FITC-PAM2 fluorescence polarization; inhibition, % at 20 µM; 0.36% of 360,000 active; in the data active = inhibition above about 35%, passing the limit was not always enough
Of the large screens only hits and unclear results are named; the others gave an inactive call. Unless noted, the rule behind the calls is not given here.

COc1ccc(/C=N/N=C(/N)N[N+](=O)[O-])c(OC)c1	none
S=C=Nc1ccccn1	PHOSPHO1 block 61
CCOC(=O)COc1ccc(/C=C2\C(=O)NC(=S)N(c3ccc(OC)cc3)C2=O)cc1OC	PABP1 MLLE inh 39
CC1CN=C(NCc2ccc(F)cc2)S1 (stereo unspecified)	none
Cc1ccc2c(c1)NP(=S)(Oc1ccccc1)N2 (stereo unspecified)	none (no result: APOBEC3G inh, PABP FP inh, PHOSPHO1 block, eIF4H FP inh, A3A deaminase)
CCCCN1C(=O)/C(=C/C=C/c2ccco2)C(=O)NC1=S	PABP FP inh active, eIF4H FP inh 72 (no result: APOBEC3G inh, A3A deaminase)
CN(C)c1ccc(C=C2C(=O)NC(=S)NC2=O)cc1[N+](=O)[O-]	PABP1 MLLE inh 40
CC12CCC3C(CCC4(O)CC(O)CCC34C=NO)C1(O)CCC2C1=COC(=O)C1 (stereo unspecified)	none (no result: APOBEC3G inh, PABP FP inh, PHOSPHO1 block, eIF4H FP inh, A3A deaminase)
C=CCN1C(=O)NC(=O)C(CCc2ccncc2)(CCc2ccncc2)C1=O	none
CCN(CC)c1ccc(/C=C2\C(=O)NC(=O)N(Cc3ccco3)C2=O)cc1	eIF4H FP inh inconclusive
Cn1cccc1/C=C1/C(=O)NC(=S)N(Cc2ccc(F)cc2)C1=O	none
CC(C)(C)NS(=O)(=O)c1ccc(OCC(=O)N2CCN(Cc3ccccc3)CC2)cc1	PHOSPHO1 block 60
CSc1ncc(/C=C2/C(=O)NC(=O)N(c3ccc(C)cc3)C2=O)cn1	none
C[C@@H]1CN([C@H](C)CO)C(=O)CCCn2nncc2CO[C@H]1CN(C)C(=O)Oc1ccccc1	none (no result: APOBEC3G inh, PABP FP inh, PHOSPHO1 block, eIF4H FP inh, A3A deaminase)
N/C(=N\N=C/c1ccc(-c2ccc(O)c(C(=O)O)c2)o1)N[N+](=O)[O-]	PABP FP inh active, eIF4H FP inh 103
CN(C)C1C(=O)C(C(N)=O)=C(O)C2(O)C(=O)C3=C(O)c4c(O)cccc4C(C)(O)C3CC12 (stereo unspecified)	PABP FP inh active, eIF4H FP inh 81 (no result: APOBEC3G inh, A3A deaminase)
COc1ccc2[nH]c(C)c(CCNCc3cc(OC)c(OC)c(OC)c3)c2c1	PABP FP inh active, eIF4H FP inh 94
O=c1[nH]c(=O)n(-c2cccc3ccccc23)c(O)c1/C=N/N1CCCCC1c1cccnc1 (stereo unspecified)	PABP FP inh active, eIF4H FP inh 89
O=C1NC(=O)C2(Cc3ccccc3N3CCCC32)C(=O)N1c1cccc(Cl)c1 (stereo unspecified)	none
COc1cc(CNCCc2c[nH]c3ccccc23)cc(OC)c1	none
Cc1cc(/C=C2\C(=O)NC(=O)N(c3ccccc3)C2=O)c(C)n1-c1ccc(C(=O)O)c(Cl)c1	PABP FP inh active
CC(C)(O)[C@H]1O[C@H]2CC[C@@]3(C)[C@@](O)(CC[C@H]4Cc5c([nH]c6ccccc56)[C@@]43C)C2=CC1=O	eIF4H FP inh inconclusive (no result: PABP1 MLLE inh)
O=C(O)Cn1cc(/C=C2\C(=O)NC(=O)N(Cc3ccco3)C2=O)c2ccccc21	PABP FP inh active, eIF4H FP inh inconclusive
Cc1cc(Cl)ccc1OCCCC(=O)NCc1cccs1	none
CCc1ccccc1NC(=O)N1C[C@H]2C[C@@H](C1)c1cccc(=O)n1C2	none
CNC(=O)CSP(=S)(OC)OC	PABP1 MLLE inh 40 (no result: APOBEC3G inh, PABP FP inh, PHOSPHO1 block, eIF4H FP inh, A3A deaminase)
O=C1c2cccc(N3CCNCC3)c2C2CCCCN12 (stereo unspecified)	none (no result: APOBEC3G inh, PABP FP inh, PHOSPHO1 block, eIF4H FP inh, A3A deaminase)
CC(C)OCC(O)CN1CC2C[C@@H](C1)Cn1c2cccc1=O (stereo partly specified)	none
CCOC(=O)C1SC2(C(F)(F)F)CC1(O)c1c(C)cc(C)nc1O2 (stereo unspecified)	PABP1 MLLE inh 60
O=C(c1ccc(-c2ccccc2)c(F)c1)C1CCCN(CCO)C1 (stereo unspecified)	PHOSPHO1 block 60
Cc1cc(/C=C2\C(=O)NC(=O)N(c3ccc(F)cc3)C2=O)c(C)n1-c1cccc(C(=O)O)c1	PABP FP inh active
COc1ccc(C2SCC(=O)Nc3c2c(=O)[nH]n3C2CCCCC2)cc1 (stereo unspecified)	none
C=C(C)CSc1nnc([C@@H](N)Cc2ccccc2)o1	none
COc1ccc(-n2c(=S)[nH]c3ccc(C)cc3c2=O)cc1	none (no result: APOBEC3G inh, PABP FP inh, PHOSPHO1 block, eIF4H FP inh, A3A deaminase)
O=C(O)c1cccc2c1NC(c1cccc([N+](=O)[O-])c1)C1CC(Sc3ccccc3[N+](=O)[O-])C(Cl)C21 (stereo unspecified)	eIF4H FP inh 82
COc1cccc(N2C(=O)CC(=O)NC2=O)c1	PABP FP inh active, eIF4H FP inh 77
Cc1ccc(N2C(=O)NC(=O)/C(=C\c3cnc(-c4ccccc4)nc3)C2=O)cc1	eIF4H FP inh 58
Nc1ccc(Sc2ccc(N)cc2)cc1	none (no result: APOBEC3G inh, PABP FP inh, PHOSPHO1 block, eIF4H FP inh, A3A deaminase)
CC1=NN(c2ccccc2)C(=O)/C1=C/c1c(O)[nH]c(=S)[nH]c1=O	PHOSPHO1 block 86
O=C(Cc1ccccc1)N1CCN(Cc2ccc(Cl)cc2)CC1	none (no result: APOBEC3G inh, PABP FP inh, PHOSPHO1 block, eIF4H FP inh, A3A deaminase)
Cc1cc(/C=C2\C(=O)NC(=O)N(c3ccc(Cl)cc3)C2=O)c(C)n1C	none
Cc1ccc(N2C(=O)NC(=O)/C(=C/c3ccoc3)C2=O)cc1	PABP FP inh inconclusive, eIF4H FP inh inconclusive (no result: APOBEC3G inh, A3A deaminase)
COc1ccc2c(c1)NP(=S)(Oc1ccccc1)N2 (stereo unspecified)	PABP FP inh active, eIF4H FP inh 89
O=C1NC(=S)NC(=O)C1=Cc1cccc2cc3ccccc3cc12	PABP1 MLLE inh 40 (no result: APOBEC3G inh, A3A deaminase)
c1ccc2nc(N3CCNCC3)ccc2c1	none (no result: PABP FP inh, PHOSPHO1 block, eIF4H FP inh)
CCc1ccccc1N1C(=O)NC(=O)/C(=C\c2cc(C)n(C)c2C)C1=O	PABP FP inh inconclusive, eIF4H FP inh 66
CCOC(=O)C1CCN(/C=C2/C(=O)NC(=S)N(c3cccc(OC)c3)C2=O)CC1	none
O=C1NC(=O)N(Cc2ccco2)C(=O)/C1=C/c1cccn1CCOc1ccccc1Cl	PABP FP inh active, eIF4H FP inh inconclusive
O=C1NC(=O)C(C2CCCCCC2)C(=O)N1	none (no result: APOBEC3G inh, PABP FP inh, PHOSPHO1 block, eIF4H FP inh, A3A deaminase)
CC1=NN(c2ccccc2)C(=O)/C1=C/c1c(O)[nH]c(=O)[nH]c1=O	none
COc1ccc(CCC(=O)NCCc2cnc[nH]2)cc1	none
CC1=CP(=O)(Oc2ccc([N+](=O)[O-])cc2)CC1 (stereo unspecified)	none (no result: APOBEC3G inh, PABP FP inh, PHOSPHO1 block, eIF4H FP inh, A3A deaminase)
COc1ccc(/C=C2\C(=O)NC(=O)N(CCC3=CCCCC3)C2=O)c(OC)c1	eIF4H FP inh inconclusive
Cn1cnc([N+](=O)[O-])c1Sc1ccc([N+](=O)[O-])cc1	PABP1 MLLE inh 47
COc1cc(OC)cc(C(=O)NC(=S)N2C[C@H]3C[C@H](C2)c2cccc(=O)n2C3)c1	none
COc1ccc(CN2C(=O)NC(=O)/C(=C/c3ccoc3)C2=O)cc1	PABP FP inh inconclusive, eIF4H FP inh inconclusive
COc1ccc(OC)c(N=Cc2c(O)n(Cc3ccccc3)c(=S)[nH]c2=O)c1	PABP FP inh active, eIF4H FP inh 35
O=C(C1CCC(=O)N1C1CCCCC1)N1CCC2(CC1)OCCO2 (stereo unspecified)	none
O=C1NC(=O)C(=Cc2csc3ccccc23)C(=O)N1	PABP1 MLLE inh 41
C=CCN1C(=O)/C(=C/c2cc(C)n(-c3ccccn3)c2C)C(=O)NC1=S	PABP FP inh active, eIF4H FP inh inconclusive
Cn1cccc1/C=C1/C(=O)NC(=O)N(Cc2ccccc2)C1=O	eIF4H FP inh inconclusive
CC(C)c1ccc(N2C(=O)CC(=O)NC2=O)cc1	PABP FP inh active, eIF4H FP inh inconclusive
O=C1NC(=O)N(Cc2ccccc2)C(=O)/C1=C\c1ccco1	eIF4H FP inh inconclusive
